Experimental findings from PubChem BioAssay AID485346 (Sanford-Burnham Center for Chemical Genomics, 2010) are described below.

Structures are written as SMILES. Among all 330,000 compounds or so, about 10,000 (3%) were called active. The entries come from a sample that favours actives as a whole. Unmarked numbers belong to inactive results.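 The calls were made as follows: active = inhibition of at least 50% at 8 µM in the primary screen; inactive = the rest.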

Protein Mdm4 (Homo sapiens) + E3 ubiquitin-protein ligase Mdm2 (Homo sapiens), sequence (O15151 whole entry, looked up): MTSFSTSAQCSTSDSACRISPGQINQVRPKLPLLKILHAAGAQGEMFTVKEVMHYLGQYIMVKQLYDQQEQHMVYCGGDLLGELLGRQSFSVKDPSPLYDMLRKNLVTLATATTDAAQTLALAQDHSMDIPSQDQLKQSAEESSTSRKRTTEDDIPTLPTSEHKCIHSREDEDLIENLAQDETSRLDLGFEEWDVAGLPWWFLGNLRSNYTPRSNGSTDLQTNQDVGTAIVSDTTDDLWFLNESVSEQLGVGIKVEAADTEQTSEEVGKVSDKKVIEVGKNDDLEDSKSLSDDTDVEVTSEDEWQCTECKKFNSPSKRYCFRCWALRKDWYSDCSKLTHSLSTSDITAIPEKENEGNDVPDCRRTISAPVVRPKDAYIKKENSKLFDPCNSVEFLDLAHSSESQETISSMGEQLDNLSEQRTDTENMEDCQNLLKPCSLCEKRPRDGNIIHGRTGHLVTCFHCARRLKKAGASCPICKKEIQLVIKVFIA
Protein Mdm4 (Homo sapiens) + E3 ubiquitin-protein ligase Mdm2 (Homo sapiens), sequence (Q00987 whole entry, looked up): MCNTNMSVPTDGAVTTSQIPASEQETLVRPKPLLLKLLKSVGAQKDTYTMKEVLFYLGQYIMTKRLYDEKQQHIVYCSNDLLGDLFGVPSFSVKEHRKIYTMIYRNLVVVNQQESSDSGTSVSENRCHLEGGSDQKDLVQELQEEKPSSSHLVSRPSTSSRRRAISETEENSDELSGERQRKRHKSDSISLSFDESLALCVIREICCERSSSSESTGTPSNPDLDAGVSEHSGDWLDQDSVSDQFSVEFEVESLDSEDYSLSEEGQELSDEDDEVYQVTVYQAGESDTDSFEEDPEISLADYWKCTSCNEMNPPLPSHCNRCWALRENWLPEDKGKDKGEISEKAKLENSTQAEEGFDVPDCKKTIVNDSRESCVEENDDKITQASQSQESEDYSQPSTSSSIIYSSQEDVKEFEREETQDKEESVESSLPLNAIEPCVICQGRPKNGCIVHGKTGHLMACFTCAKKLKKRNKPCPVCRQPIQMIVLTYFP

This assay has as its target Protein Mdm4 (Homo sapiens) + E3 ubiquitin-protein ligase Mdm2 (Homo sapiens) (UniProt O15151+Q00987). The assay is described as follows: inhibitors of human Mdm2-MdmX association, primary screen, cell-based, luminescence, split luciferase, SaOS-2, uHTS (AID 485346). To be noted: SaOS-2 split-luciferase Mdm2/MdmX complementation, at 8 µM, active compounds read high.
Broadly, the inhibition is the relative decrease from the control value, in per cent. On to `CCCCc1nc2ccccc2c(=O)n1NC(=O)c1c(O)c2cccc3c2n(c1=O)CC3`, for which the inhibition is 27%.

Consider `COc1cc(OC)c(C(=O)NNC(=O)c2ccccc2-n2cccc2)cc1OC`, for which the inhibition is 12.8%.

With `COc1ccc(C2CC(c3cccs3)=NN2c2ccc(F)cc2)cc1OC` (centres undefined), the inhibition was -3.01%.

In the case of `CCCCN(C)CCNC(=O)CSCc1ccc(C)cc1`, the inhibition is 7.69%.

Take `CCCn1c(O)c(CN2CCCC(C)C2)c(C)c(C#N)c1=O` (centres undefined): the inhibition was -48.3%.

Turning to `CN(C)c1ccc(-n2cccc2/C=N/n2cnnc2)cc1`, the inhibition is 18.3%.

On to `O=C(COC(=O)CN1C(=O)C2CCCCC2C1=O)Nc1ccc(F)c(F)c1F` (centres undefined), for which the inhibition is 34.5%.

In the case of `COCCN1C(=O)N(c2ccc(Cl)cc2)C(=O)C1CC(=O)Nc1cc(OC)cc(OC)c1` (centres undefined), the inhibition was 22.4%.

For the molecule `C/C(=N\NC(=O)c1ccoc1C)c1ccccc1O`, the inhibition is 49.2%.

Turning to `O=C(CCCn1c(=O)[nH]c2cc(Cl)ccc2c1=O)NCCN1CCN(c2ccccc2)CC1`, the inhibition is 9.17%.

On to `COc1cccc(NC(=O)COC(=O)c2ccc3ccccc3n2)c1`, for which the inhibition is -8.32%.

Consider `Cc1cc(C(=O)COc2ccccc2[N+](=O)[O-])c(C)n1-c1cccc(S(=O)(=O)N2CCOCC2)c1`, for which the inhibition was 71.1% (active).

`CC(Nc1nc(C(F)(F)F)nc2ccccc12)c1cccs1` (centres undefined): the inhibition was 69.6% (active).

For the molecule `Cc1cc(C(=O)CCl)c(C)n1CC1COc2ccccc2O1` (centres undefined), the inhibition was 78.9% (active).

As to `CCOc1cc(/C=N/NC(=O)c2ccc(CSc3nncn3C)cc2)ccc1OCC(=O)N1CCOCC1`, the inhibition is -20%.

As to `O=C(CSc1nncn1-c1cccnc1)N1CCOCC1`, the inhibition was -14.1%.

`CCCc1ccc(OCCNC(=O)c2ccco2)cc1`: the inhibition was -4.69%.

As to `COc1ccc(-c2nc3cnccn3c2NC2CCCCC2)cc1-c1cccc(Cl)c1`, the inhibition is 34.9%.

As to `Cc1c(C(=O)Nc2cccc(Cl)c2)cn2c(nc3ccccc32)c1C#N`, the inhibition is 60.3% (active).

As to `COc1ccc(Nc2ccc([N+](=O)[O-])cn2)cn1`, the inhibition was 8.39%.

For `COc1ccc(C(=O)C2CCCN(Cc3cccn3-c3ccccn3)C2)c(C)c1` (centres undefined), the inhibition was 46.4%.

In the case of `Cc1ccc(-n2cnc3ncnc(-c4ccccc4)c32)cc1`, the inhibition is 6.32%.

Consider `O=C(Nc1cccc(-c2cscn2)c1)C1CCN(Cc2ccsc2)CC1`, for which the inhibition is 12.7%.

On to `O=C(NCC#CCSc1nnc(-c2cccc3ccccc23)o1)c1cccs1`, for which the inhibition was 81.5% (active).

As for `CC(=O)Oc1c(C(=O)c2nnc(C)o2)c(=O)n(Cc2ccccc2)c2ccccc12`, the inhibition is 53.7% (active).

With `Cc1cc(C)nc(/N=C2\NC(=O)CC(C(=O)O)N2c2ccc(Cl)cc2Cl)n1` (centres undefined), the inhibition is 3.8%.

In the case of `COc1ccc(CNC(=O)COC(=O)c2sccc2C)cc1OC`, the inhibition is 14.3%.

In the case of `COc1cccc(NC(=O)CSc2nnc(C3CCCCC3)n2N)c1`, the inhibition was 18.3%.

For the molecule `Cc1ccc(N(CC(=O)NCC2CCCO2)C(=O)CNS(=O)(=O)c2ccc(Cl)cc2)cc1` (centres undefined), the inhibition is -1.2%.

Turning to `Cc1ccc(S(=O)(=O)N2CCC(N3CCCCCC3)CC2)cc1`, the inhibition was 1.35%.

In the case of `CCNCCC(=O)N1c2ccccc2Sc2ccc(NC(=O)OCC)cc21`, the inhibition is 11.1%.

Turning to `Cc1ccc(C(=O)NNc2ncnc3ccccc23)cc1`, the inhibition was -48.9%.

`CCN(C(=O)COC(=O)CCC(=O)c1cccs1)C1CCCCC1`: the inhibition is 18.7%.

`Cc1nc2ccccc2c(=O)n1NC(=O)c1ccccc1`: the inhibition is -5.89%.

For the molecule `COc1ccc(C2CC(c3ccc([N+](=O)[O-])cc3)=NN2C(C)=O)cc1` (centres undefined), the inhibition is -14%.

Take `Fc1ccccc1/C=C1\CCCC2=C1Nc1ncnn1C2c1ccccc1F` (centres undefined): the inhibition was 98.8% (active).

Consider `O=C(NC1(C(F)(F)F)NC(=O)N(C2CCCCC2)C1=O)c1ccco1` (centres undefined), for which the inhibition was 1.56%.

As to `CCOC(=O)/C=c1\s/c(=C\c2ccc(C#N)cc2)c(=O)n1CC(=O)Nc1cccc(C)c1C`, the inhibition is 78% (active).

Consider `CCc1ccc(NC(=O)c2ccc(Cn3cc([N+](=O)[O-])cn3)cc2)cc1`, for which the inhibition was 7.69%.

As for `Cc1cc(NCc2cccnc2)no1`, the inhibition was 0.68%.

Turning to `COc1ccc2[nH]c(C(=O)N/N=C/c3cc(OC)c(OC)c(OC)c3)cc2c1`, the inhibition was 11.4%.

`Cc1ccc(NC(=O)Cn2nnc(C(=O)NCc3ccco3)c2N)c(C)c1`: the inhibition was 11.7%.

As for `C=CCn1c(CNS(=O)(=O)c2ccc(Br)cc2)nnc1SC`, the inhibition is 20.2%.

As to `CCOC(=O)c1ccc(NC(=O)c2cc(=O)[nH]c3ccccc23)cc1`, the inhibition was 23%.

Take `O=C(C[C@H]1C/C=C\C[C@@H](NC(=O)OCC2c3ccccc3-c3ccccc32)C(=O)O[C@@H](c2ccccc2)CNC1=O)N[C@H](CO)Cc1ccccc1`: the inhibition is 99.8% (active).

As to `CS(=O)(=O)c1ccc(-c2nnn(CC(=O)Nc3ccc4c(c3)OCCO4)n2)cc1`, the inhibition is 86.1% (active).

On to `Cc1ccc(C)c(NC(CC(=O)c2ccccc2)C(=O)OCC(=O)c2cccs2)c1` (centres undefined), for which the inhibition was -9.67%.

Turning to `COc1ccc(Cl)cc1C(=O)NNC(=O)c1nc2nc(C)cc(C)n2n1`, the inhibition is 8.57%.

Consider `COCCCNC(=O)/C=C/c1ccc(OCc2c(F)cccc2Cl)cc1`, for which the inhibition is -0.73%.

Turning to `CCc1ccc(-c2cc3c(=O)n(CC(=O)NCCCN4CCN(Cc5ccccc5)CC4)nc(C)n3n2)cc1`, the inhibition was 97.4% (active).

Regarding `Cc1nc(SCC(=O)Nc2cc(C)on2)c2c(C)c(C)sc2n1`, the inhibition is 79.8% (active).

Regarding `CN(C(=O)CSc1cccc[n+]1[O-])C1CCCCC1`, the inhibition is 20.9%.

`CCC(c1nnnn1Cc1ccco1)N(CCc1ccccc1)Cc1cc2cccc(C)c2[nH]c1=O` (centres undefined): the inhibition was 12.5%.

On to `CCN1CCN(c2ccc(S(=O)(=O)N3CCCCC3)cc2NC(=O)c2cccc(NC(C)=O)c2)CC1`, for which the inhibition was 12%.

For `COC(=O)c1cccc(N(CC(=O)NCC2CCCO2)C(=O)CCC(=O)Nc2cc(C)on2)c1` (centres undefined), the inhibition was 5.29%.

On to `O=C(NCC1CCN(Cc2ccccc2Cl)CC1)Nc1cccc(Cl)c1`, for which the inhibition was 24.2%.

As to `Cc1nc2nc(SCC(=O)Nc3cccc(F)c3)[nH]c2cc1Br`, the inhibition is 23.9%.

Turning to `COc1cccc(CNn2cn[nH]c2=S)c1OCc1ccccc1`, the inhibition is 24.6%.

Take `COc1ccc([C@H]2CC(=O)C=C(c3ccc(OC(F)(F)F)cc3)C2)cc1OC`: the inhibition is -6.36%.

For the molecule `Oc1c(Cl)cc(Cl)c(Cl)c1Cc1c(O)c(Cl)cc(Cl)c1Cl`, the inhibition was 95% (active).

In the case of `O=C(NCCN1CCOCC1)/C(=C/c1ccc(F)cc1)NC(=O)c1ccccc1`, the inhibition is -6.74%.

Take `NS(=O)(=O)c1ccc(CCNC(=O)CN2C(=O)c3ccccc3S2(=O)=O)cc1`: the inhibition is 27.9%.

On to `Cc1ccc(/C=C/C(=O)O)cc1S(=O)(=O)N1CCC(Cc2ccccc2)CC1`, for which the inhibition was -1.19%.

`C=CCC[C@H](Cc1ccc(F)cc1)C(=O)OC[C@@H](NC(=O)[C@@H](CC=C)CC(=O)N[C@H](CO)Cc1ccccc1)C(C)(C)C`: the inhibition was 46.7%.

Consider `CC(C)(C)N1C(=O)[C@H]2[C@@H](c3ccc(Br)cc3)N3C(=O)N(c4cccc(Cl)c4)C(=O)[C@@]3(C)[C@H]2C1=O`, for which the inhibition was 10.7%.

Take `COC(=O)c1cc(NC(=O)Cc2ccccc2[N+](=O)[O-])ccc1Cl`: the inhibition is -1.62%.

Take `COc1nnc(-c2ccc(C)c(S(=O)(=O)N(C)C)c2)c2ccccc12`: the inhibition is 13.5%.

In the case of `Cc1cccc(C(=O)NCC(=O)OCC(=O)N2CC3(C)CC2CC(C)(C)C3)c1` (centres undefined), the inhibition was -13.6%.

With `NC(=O)c1nsc(C(=O)N(CC(=O)NCc2ccc(F)cc2)Cc2ccco2)c1N`, the inhibition was 9.54%.

On to `O=c1c2ccccc2[nH]c(=S)n1CCN1CCC(=C(c2ccc(F)cc2)c2ccc(F)cc2)CC1`, for which the inhibition was -6.96%.

Consider `CN(C)c1ccc(/C=C/C(=O)c2ccc(C(C)(C)C)cc2)cc1[N+](=O)[O-]`, for which the inhibition is 30.9%.

Turning to `C/C=C/C=C/C(=O)O`, the inhibition is 19.9%.

Take `O=C(CCCCCN1C(=O)c2cccc3cccc(c23)C1=O)NCc1ccco1`: the inhibition is 2.52%.

As for `O=C(Nc1ccc(N2CCN(C(=O)c3cccs3)CC2)cc1)c1cccnc1Cl`, the inhibition is -22.2%.

On to `CCCc1nc(NCc2ccc3c(c2)OCO3)c2nnn(Cc3ccccc3Cl)c2n1`, for which the inhibition is 75.2% (active).

Turning to `O=C1N[C@@H](c2ccccc2)COC(=O)[C@H](Cc2ccc(F)cc2)C/C=C\C[C@@H]1CC(=O)N(CCO)Cc1ccccc1`, the inhibition was 9.71%.

In the case of `OCCCNc1nccc(-c2cc(Nc3cccc(Cl)c3)ncn2)n1`, the inhibition was 100% (active).

Turning to `O=C(COC(=O)Cn1[nH]c(=O)c2ccccc2c1=O)Nc1c(Cl)cccc1C(F)(F)F`, the inhibition is -4.75%.

Take `CCOc1cc2[nH]c(=S)n(Cc3ccc(C(=O)NCCOC)cc3)c(=O)c2cc1OCC`: the inhibition was 19.2%.

Turning to `CCCC(=O)Nc1nc2ccc(NC(=O)c3c(F)c(F)c(OC)c(F)c3F)cc2s1`, the inhibition was 40.2%.

Turning to `CCc1nn(-c2cc(Oc3cccc4ccccc34)nc(-c3ccccc3)n2)c(N)c1C#N`, the inhibition is 86.8% (active).

Consider `CC(C)(C)OC(=O)NCCCCCC(=O)N/N=C/c1coc2ccccc2c1=O`, for which the inhibition is 19.7%.

Consider `O=C(CNc1ccccc1N1CCCC1=O)Nc1cc(Cl)ccc1-n1cncn1`, for which the inhibition is 0.059%.

On to `O=C(Oc1ccc(Br)cc1)c1cccnc1`, for which the inhibition was -5.87%.

Regarding `Cc1ccc(C(=O)Nc2ccc(NC(=O)c3cccs3)cc2)c(C)c1`, the inhibition is -14.7%.

As to `Cc1cccc(NC(=O)c2nc(S(=O)(=O)Cc3ccccc3)ncc2Cl)c1`, the inhibition is 97.5% (active).

As for `CCCCOC(=O)c1ccc(N2C(=O)CC(N3CCN(C/C=C/c4ccccc4)CC3)C2=O)cc1` (centres undefined), the inhibition is 25.8%.

Consider `CCN(CC)CCCNC(=O)c1cc2c(=O)[nH]c3ccc(C)cc3c2s1`, for which the inhibition was 26.3%.

In the case of `CC(C)(C)n1nc(Cc2cccc3ccccc23)c(C#N)c1N`, the inhibition was -12%.

Consider `Cc1ccc(F)cc1S(=O)(=O)Nc1cccc(C(=O)N2CCCC(C(N)=O)C2)c1` (centres undefined), for which the inhibition was 17.8%.

On to `CC(C)CCSc1ncnc2c1oc1nc3c(cc12)COC(C)(C)C3`, for which the inhibition was -3.42%.

On to `CCOc1ccccc1C1CC(c2cccc(NS(C)(=O)=O)c2)=NN1C(=O)c1ccccc1` (centres undefined), for which the inhibition is 8.21%.

With `Cc1ccc(C)c(N2CCN(C(=O)CCCCn3c(=O)[nH]c4ccccc4c3=O)CC2)c1`, the inhibition is 8.89%.

For `O=C(CCC(=O)N1CCCC1)Nc1ccc([N+](=O)[O-])cc1`, the inhibition is 8.85%.
